Inconclusive results are not listed. Entries that show only a call come without a potency. Values without a mark were called inactive. Calls of active or inactive are those of the source. Unless noted, the call rests on the fitted dose curve.
What was measured:
[1] = qHTS for Inhibitors of the Functional Ribonucleoprotein Complex (vRNP) of Lassa (LASV) Arenavirus: LASV Primary Screen - GLuc reporter signal (AID 1347082; calls by dose curve; tested in HEK293 reporter line; further: nearly all actives have a fitted effect of over 60% in size)
[2] = qHTS for Inhibitors of the Functional Ribonucleoprotein Complex (vRNP) of Lassa (LASV) Arenavirus: Viability assay - alamar blue signal for LASV Primary Screen (AID 1347083; calls by dose curve; tested in HEK293 reporter line; further: nearly all actives have a fitted effect of over 80% in size)
[3] = qHTS for Inhibitors of the Functional Ribonucleoprotein Complex (vRNP) of Lymphocytic Choriomeningitis Arenaviruses (LCMV): Viability assay - alamar blue signal for LCMV Primary Screen (AID 1347085; calls by dose curve; tested in HEK293 reporter line; further: nearly all actives have a fitted effect of over 80% in size)
[4] = molecular target: Nucleoprotein (Lymphocytic choriomeningitis virus (strain Armstrong)) (UniProt P09992); experiment: qHTS for Inhibitors of the Functional Ribonucleoprotein Complex (vRNP) of Lymphocytic Choriomeningitis Arenaviruses (LCMV): LCMV Primary Screen - GLuc reporter signal (AID 1347086); further: nearly all actives have a fitted effect of over 70% in size
Sequence of Nucleoprotein (Lymphocytic choriomeningitis virus (strain Armstrong)) (P09992 whole entry, looked up): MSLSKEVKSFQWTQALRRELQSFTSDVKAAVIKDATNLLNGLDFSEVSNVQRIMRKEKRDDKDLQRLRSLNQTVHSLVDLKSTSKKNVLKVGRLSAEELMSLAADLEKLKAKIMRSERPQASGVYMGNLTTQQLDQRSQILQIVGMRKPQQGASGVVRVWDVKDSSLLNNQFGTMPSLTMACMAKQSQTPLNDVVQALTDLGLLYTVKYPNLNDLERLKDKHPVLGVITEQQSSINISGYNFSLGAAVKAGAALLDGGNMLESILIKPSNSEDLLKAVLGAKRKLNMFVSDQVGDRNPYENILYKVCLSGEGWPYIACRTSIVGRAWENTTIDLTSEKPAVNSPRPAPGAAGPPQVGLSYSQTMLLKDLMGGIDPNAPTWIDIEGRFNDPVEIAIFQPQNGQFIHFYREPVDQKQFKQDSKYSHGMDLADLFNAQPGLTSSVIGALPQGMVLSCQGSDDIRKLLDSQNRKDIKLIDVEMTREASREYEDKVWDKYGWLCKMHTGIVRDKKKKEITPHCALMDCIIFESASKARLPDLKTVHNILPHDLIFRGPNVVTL
Potency means the concentration at half of the fitted maximal effect.

Compound | Potency [1] | Potency [2] | Potency [3] | Potency [4]
CC1=C(O)C(=O)OC1C (stereo not given) | inactive | inactive | inactive | inactive
FC(F)c1nc2ccccc2n1-c1nc(N2CCOCC2)nc(N2CCOCC2)n1 | 8630 nM (active) | 3060 nM (active) | 13700 nM (active) | 19300 nM (active)
CCCCc1nc2ccccc2[nH]1 | inactive | inactive | inactive | inactive
CCCCCCCOC(C)=O | inactive | inactive | inactive | inactive
Cn1c2c(c(=O)c3ccccc31)C[C@@H](O)C(C)(C)O2 | inactive | inactive | inactive | inactive
O=CCCc1ccccc1 | inactive | inactive | inactive | inactive
C=CC(O)CCCCC (stereo not given) | inactive | inactive | inactive | inactive
O=C(O)C=C(Br)Br | inactive | inactive | inactive | inactive
C[C@@H]1CC2OC(=O)[C@@]3(C)C(=O)CC[C@@](C)(C23)[C@@]1(O)CCc1ccoc1 (stereo not given in full) | inactive | inactive | inactive | inactive
OCCN1C[C@H](O)[C@@H](O)[C@H](O)[C@@H]1CO | inactive | inactive | inactive | inactive
COc1ccc2c(=O)c(-c3ccc(OC)c(OC)c3)coc2c1 | inactive | inactive | inactive | inactive
CC1OCCC1=O (stereo not given) | inactive | inactive | inactive | inactive
C=C(C)[C@@H]1CCC2=CCC[C@@H](C)[C@]2(C)C1 | inactive | inactive | inactive | inactive
COc1cc2c(cc1O)C(Cc1ccc(O)cc1)[N+](C)(C)CC2 (stereo not given) | inactive | inactive | inactive | inactive
CS[C@H]1SC[C@@H]2C(=O)N(C)[C@H](C(C)C)C(=O)OC[C@H](NC(=O)c3cnc4ccccc4n3)C(=O)N[C@H](C)C(=O)N(C)[C@@H]1C(=O)N(C)[C@H](C(C)C)C(=O)OC[C@H](NC(=O)c1cnc3ccccc3n1)C(=O)N[C@H](C)C(=O)N2C | 61.1 nM (active) | 10.9 nM (active) | 6.1 nM (active) | 17.2 nM (active)
CCCSSCCC | inactive | inactive | inactive | inactive
COC(=O)CCC(=O)OC | inactive | inactive | inactive | inactive
COC1CC(C)C(OC)c2cc(O)cc(c2O)NC(=O)C(C)=CC=CC(C)C(OC(N)=O)C(C)=CC(C)C1OC (stereo not given) | inactive | inactive | inactive | inactive
C=C(C)[C@@H]1CC[C@]2(C(=O)O)CC[C@]3(C)C(CCC4[C@@]5(C)CC[C@H](O)C(C)(C)C5CC[C@]43C)C12 (stereo not given in full) | inactive | inactive | inactive | inactive
CC[C@H](C)/C=C(C)/C=C/C1=CC2=CC(=O)[C@]3(C)OC(=O)[C@@H](C(C)=O)[C@@H]3C2=CO1 | inactive | inactive | inactive | inactive

Compound | Potency [1] | Potency [2] | Potency [3] | Potency [4]
CCC(C)(C)O | inactive | inactive | inactive | inactive
CC[C@@H](C)[C@@H](O)[C@H](C)C(=O)[C@H](C)/C=C(\C)C[C@H](C)[C@@H]1OC(=O)[C@H]1CC | inactive | inactive | inactive | inactive
C=CCCC[C@@H]1OC(=O)CNC(=O)C([C@@H](C)CC)NC(=O)[C@@H]2CCCN2C(=O)C([C@@H](C)CC)OC(=O)[C@H](Cc2ccccc2)N(C)C(=O)[C@H](C(C)C)NC(=O)C1(C)C (stereo not given in full) | inactive | inactive | inactive | inactive
CC(=O)OC[C@]1(OC(C)=O)C[C@@]23CC[C@H]4[C@@](C)(CCC[C@@]4(C)C(=O)O)[C@@H]2CC[C@@H]1C3 | inactive | inactive | inactive | inactive
CCOC(=O)/C=C/c1ccccc1 | inactive | inactive | inactive | inactive
COC(=O)C1=CO[C@@H](O)[C@@H]2C(CO)=CC[C@@H]12 | inactive | inactive | inactive | inactive
CC1CCC(C(C)[C@H]2CCC3C4CC(=O)C5C[C@@H](O)CC[C@]5(C)C4CC[C@@]32C)=NC1 (stereo not given in full) | inactive | inactive | inactive | inactive
CCNC(=O)Nc1ccc(-c2nc3c(c(N4CCOC[C@H]4C)n2)CCN(C2COC2)C3)cc1 | 1930 nM (active) | 1370 nM (active) | 3060 nM (active) | 1530 nM (active)
CC/C=C\CC/C=C/CO | inactive | inactive | inactive | inactive
CCCCCCCCC=O | inactive | inactive | inactive | inactive
COc1ccc2c(=O)cc(-c3ccccc3)n(C)c2c1 | inactive | inactive | inactive | inactive
COc1cc2c(c(OC)c1OC)-c1c(cc3c(c1OC)OCO3)[C@@H](OC(C)=O)[C@H](C)[C@H](C)C2 | inactive | inactive | inactive | inactive
CC1(C)CCC[C@@]2(C)[C@@H]1CC[C@@]1(C)OC(=O)C[C@H]21 | inactive | inactive | inactive | inactive
O=C(O)Cc1ccc(O)cc1 | inactive | inactive | inactive | inactive
Cc1cccc2c3c(ccc12)C1=C(C(=O)C3=O)[C@@H](C)CO1 | inactive | inactive | inactive | inactive
CC(=O)NC(Cc1cnc[nH]1)C(=O)O (stereo not given) | inactive | inactive | inactive | inactive
COc1cc2c(c(OC)c1OC)-c1c(cc3c(c1OC)OCO3)C1OC2[C@@H](C)[C@H]1C (stereo not given in full) | inactive | inactive | inactive | inactive
NCCC(=O)c1ccccc1N | inactive | inactive | inactive | inactive
CC(C)=CCCC(C)CC(=O)O (stereo not given) | inactive | inactive | inactive | inactive
COc1cc(/C=C/c2ccccc2)cc(OC)c1 | inactive | inactive | inactive | inactive

Compound | Potency [1] | Potency [2] | Potency [3] | Potency [4]
NCCCCCN | inactive | inactive | inactive | inactive
NC(=O)Nc1ccc(Cl)c(Cl)c1 | inactive | inactive | inactive | inactive
O=C1C=C(C2OC(CO)C(O)C2O)C(=O)N1 (stereo not given) | inactive | inactive | inactive | inactive
CC(=O)c1c(O)cccc1O | inactive | inactive | inactive | inactive
COc1cc(C(=O)O[C@H]2C/C(C)=C/CC/C(C)=C/[C@@H](O)C2C(C)C)ccc1O (stereo not given in full) | inactive | inactive | inactive | inactive
C[C@H]1CCC2[C@](C)(CO)[C@@H](O)CC[C@]2(C)[C@@]12CCC(CO)(CCO)O2 (stereo not given in full) | inactive | inactive | inactive | inactive
COc1cc(-c2cc(=O)c3c(O)cc(O)cc3o2)ccc1O | inactive | inactive | inactive | inactive
O=Cc1ccc(O)cc1O | inactive | inactive | inactive | inactive
COc1cc2c(cc1O)C(Cc1ccc(O)cc1)NCC2 (stereo not given) | inactive | inactive | inactive | inactive
CC/C=C\CCOC(C)OCC (stereo not given) | inactive | inactive | inactive | inactive
COc1c2ccoc2c(OC[C@@H](OC(C)=O)C(C)(C)O)c2oc(=O)ccc12 | inactive | inactive | inactive | inactive
CCCCCCCCCCCCCCCC(=O)NCCc1c[nH]c2ccccc12 | inactive | inactive | inactive | inactive
C[N+]1([O-])[C@@H]2Cc3cc4c(cc3[C@@H]1Cc1cc3c(cc12)OCO3)OCO4 (stereo not given in full) | inactive | inactive | inactive | inactive
CC(C)(C)c1ccccc1 | inactive | inactive | inactive | inactive
COc1ccc([C@@H](OC)[C@@]2(Cc3ccc(O)cc3)N=C(N)N(C)C2=O)cc1 | inactive | inactive | inactive | inactive
COc1ccc([C@@H]2[C@@H](O)[C@H](O)[C@@H](C)N2C)cc1OC | inactive | inactive | inactive | inactive
CC12C=CC(=O)C=C1CCC1C2C(=O)CC2(C)C(=O)CCC12 (stereo not given) | inactive | inactive | inactive | inactive
COC(=O)C1(Cc2ccc(O)cc2)OC(=O)C(O)=C1c1ccc(O)cc1 (stereo not given) | inactive | inactive | inactive | inactive
CC(C)=CC(=O)O | inactive | inactive | inactive | inactive
C=C1C(=O)OC2C=C(C)CCC=C(C)CCC12 (stereo not given) | inactive | inactive | inactive | inactive

From PubChem BioAssay (NCATS)
